# AGP1-GFP MLPCN: modulators of AGP1-GFP expression in yeast TOR pathway, primary screen, cell-based, multiplex flow cytometry, S. cerevisiae, MLPCN library. 3 h; GFP as percent of DMSO wells. GFP response vs DMSO, % at 10 µM. 0.02% of 320,000 active. AID 2066, 2009;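 active = GFP response relative to DMSO above a set limit, near screen average plus 3 SD, cut at about 150% in these data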;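 note: median GFP channel fluorescence of the gated AGP1 strain per well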
# LAP4 TOR yeast: modulators of LAP4-GFP expression in yeast, primary screen, S. cerevisiae, multiplex flow cytometry, MLPCN library; 3 h; median GFP as percent of DMSO wells; GFP response vs DMSO, % at 10 µM; 0.34% of 320,000 active; AID 2023, 2009;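 active = GFP response vs DMSO above a set limit, about the screen mean plus 3 SD, cut at about 150% in these data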
# MEP2 TOR yeast: modulators of MEP2-GFP levels in yeast, primary screen, S. cerevisiae, multiplex flow cytometry, MLPCN library; 0.51% of 330,000 active; GFP response vs DMSO, % at 10 µM; S. cerevisiae MEP2-GFP strain, 3 h; 100% = DMSO control level; AID 2016, 2009;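 active = GFP response versus DMSO above a set limit, roughly screen mean plus 3 SD, cut at about 180% in these data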;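 note: median GFP fluorescence of the barcode-gated MEP2-GFP cells per well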
# CIT2-GFP yeast: modulators of CIT2-GFP expression in yeast, primary screen, S. cerevisiae, GFP fusion, multiplex flow cytometry, MLPCN library. S. cerevisiae CIT2-GFP strain, 3 h; 100 means same as DMSO wells. GFP response vs DMSO, % at 10 µM. 0.065% of 320,000 active. AID 2029, 2009;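 active = GFP response relative to DMSO above a set limit, near the screen mean plus 3 SD, cut at about 150% in these data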;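 note: ratio of well median GFP fluorescence to mean of DMSO wells on the plate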
# RPL19A-GFP yeast: RPL19A-GFP expression modulators in yeast, primary screen, cell-based, S. cerevisiae, multiplex flow cytometry, MLPCN; S. cerevisiae RPL19A-GFP strain, 3 h; active compounds read low; 0.3% of 330,000 active; percent response vs DMSO, % at 10 µM; AID 2025, 2009;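 active = percent response vs DMSO below 50%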;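 note: median channel GFP fluorescence of the barcoded RPL19A-GFP strain; ratio of sample median GFP to plate DMSO average so 100% = DMSO; lower means less RPL19A-GFP as with rapamycin TOR inhibition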
# LAP4-GFP pick2: LAP4-GFP expression modulators in yeast, confirmation, cell-based, second cherry pick, flow cytometry | shares compounds with LAP4 TOR yeast | S. cerevisiae LAP4-GFP strain, 3 h | GFP response vs DMSO, % at 10 µM | 20% of 590 active | AID 2621, 2010;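 active = GFP signal as percent of the solvent control above about 150%, meaning raised reporter expression, limit read from the data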;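 note: ratio of well median GFP fluorescence to plate DMSO mean so 100% = DMSO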
# MEP2-GFP pick2: modulators of MEP2-GFP levels in yeast, confirmation, S. cerevisiae, flow cytometry GFP, second cherry picks | shares compounds with LAP4 TOR yeast | S. cerevisiae MEP2-GFP strain, 3 h | GFP response vs DMSO, % at 10 µM | 10% of 590 active | AID 2622, 2010;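 active = GFP signal above 150% of the solvent control wells, that is a rise of more than half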;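 note: median channel GFP fluorescence of all gated yeast cells per well; ratio of median GFP to plate DMSO average so 100% = DMSO level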
# RPL19A-GFP pick2: RPL19A-GFP modulators in TOR pathway yeast, confirmation, cell-based, S. cerevisiae, flow cytometry, second cherry pick | shares compounds with LAP4 TOR yeast | S. cerevisiae RPL19A-GFP strain, 3 h; active compounds read low; 100% means same as DMSO wells | GFP response vs DMSO, % at 10 µM | 3% of 590 active;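 active = under 65% GFP response relative to DMSO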;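 note: median GFP channel fluorescence per well over the all cells gate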
# CIT2 GFP CP2: modulators of CIT2-GFP expression in yeast, confirmation, flow cytometry, second cherry pick, single plex. 8% of 590 active. AID 2624, 2010. GFP response vs DMSO, % at 10 µM. shares compounds with LAP4 TOR yeast. S. cerevisiae CIT2-GFP strain, 3 h; DMSO control wells read 100%;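 active = GFP response vs DMSO above about 150%, limit read from the data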;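 note: median green fluorescence per well over all gated yeast cells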
# AGP1 GFP CP2: AGP1-GFP expression modulators, hit retest, confirmation, cell-based, flow cytometry, S. cerevisiae, cherry pick set 2 | shares compounds with LAP4 TOR yeast | S. cerevisiae AGP1-GFP strain, 3 h | percent response vs DMSO, % at 10 µM | 590 tested, under 10 active;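 active = over 150 percent of DMSO response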;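 note: median GFP channel fluorescence over all cells without mother daughter split; sample median GFP divided by mean DMSO control so 100% equals DMSO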
# s288c autofluor: compound autofluorescence in yeast s288c, dose response, artefact control for yeast TOR pathway GFP screen, s288c strain | shares compounds with LAP4 TOR yeast | S. cerevisiae s288c, 520 nm autofluorescence, flow cytometry, 3 h; active compounds read high; zero means same as solvent-only cells | fluorescence change (kMESF span) at 33 µM | 610 tested, under 10 active | AID 2757, 2010;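 active = fluorescence span over the dose series, or activity score, above about 33, limit read from the data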
# s288c autofl DR: autofluorescence of compounds in yeast s288c, dose response, artefact control for yeast TOR pathway GFP screen, primary hits, KU SAR, s288c parental. 110 tested, under 10 active. S. cerevisiae s288c parental, compound autofluorescence, flow cytometry, 3 h. AID 488829, 2010. fluorescence change (span) at 33 µM. shares compounds with LAP4 TOR yeast;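 active = fluorescence change span, or the activity score built from it, above 25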
# TORC1 bypass: wild-type yeast growth inhibition sparing TORC1 bypass cells, mechanism study for yeast TOR pathway GFP screen, BY4741 wild type, TORC1 bypass strain | shares compounds with LAP4 TOR yeast | S. cerevisiae BY4741 spot growth rating, 48-72 h; active compounds read low | growth rating (0-3) at 30 µM | 120 tested, under 10 active;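 active = growth rating at most 1 for wild type yeast while the TORC1 bypass strain still grows fully, rated 3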
# * marks the source's active call; other numbers are inactive results; x = no result shown. Shown are actives, neighbours in structure and some others; about 0.93% of the full set was active somewhere.
SMILES,AGP1-GFP MLPCN,LAP4 TOR yeast,MEP2 TOR yeast,CIT2-GFP yeast,RPL19A-GFP yeast,s288c autofluor,others
Cc1cccnc1Nc1nc(-c2ccccn2)cs1,63,104,103,67,62,2,LAP4-GFP pick2=165*;MEP2-GFP pick2=155*;RPL19A-GFP pick2=98;CIT2 GFP CP2=115;AGP1 GFP CP2=88
CCC(C)Nc1nc(N)c([N+](=O)[O-])c(Nc2cccc(F)c2)n1 (stereo unspecified),x,x,x,x,x,x,s288c autofl DR=0.06;TORC1 bypass=3
C/C(CC(=O)Nc1ccc(N(C)C)cc1)=N\NC(=O)c1ccc([N+](=O)[O-])cc1,99,97,107,101,107,x,
O=C1C(=O)N(CCN2CCOCC2)C(c2cccc(Cl)c2)/C1=C(\O)c1ccc2c(c1)OCCO2 (stereo unspecified),27,93,136,107,50,x,LAP4-GFP pick2=100;MEP2-GFP pick2=98;RPL19A-GFP pick2=97;CIT2 GFP CP2=112;AGP1 GFP CP2=98
Brc1ccc(Oc2nsnc2N2CCOCC2)cc1,27,95,180*,82,100,x,LAP4-GFP pick2=96;MEP2-GFP pick2=103;RPL19A-GFP pick2=102;CIT2 GFP CP2=104;AGP1 GFP CP2=97
Cc1ccc(C(=O)NCC(=O)OCc2nnc(-c3ccc([N+](=O)[O-])cc3)o2)s1,110,108,107,109,104,x,
Cc1cc(C)nc(Nc2n[nH]c(COc3ccccc3)n2)n1,25,88,167,101,62,x,LAP4-GFP pick2=101;MEP2-GFP pick2=107;RPL19A-GFP pick2=99;CIT2 GFP CP2=104;AGP1 GFP CP2=96
O=C(Oc1c(Cl)cc(Cl)c2cccnc12)c1cccc([N+](=O)[O-])c1,92,187*,95,107,92,2.4,s288c autofl DR=0.24;TORC1 bypass=0
COc1ccc(/C=C/C(=O)c2cc(Br)ccc2O)cc1OC,88,128,112,107,93,x,
O=C(CNC(=S)N(Cc1ccccc1)Cc1ccccc1F)NCCc1ccc(Cl)cc1,70,97,135,93,60,x,LAP4-GFP pick2=103;MEP2-GFP pick2=100;RPL19A-GFP pick2=98;CIT2 GFP CP2=100;AGP1 GFP CP2=104
Cc1cc(C(=O)Nc2ccc3c(c2)OCO3)no1,111,98,103,157*,97,x,LAP4-GFP pick2=104;MEP2-GFP pick2=110;RPL19A-GFP pick2=101;CIT2 GFP CP2=101;AGP1 GFP CP2=101
Cc1ccc2c(c1)nnn2C1CCN(S(=O)(=O)c2ccc(C(=O)N(C)C3CCCCC3)cc2)CC1,29,103,134,104,64,x,LAP4-GFP pick2=96;MEP2-GFP pick2=94;RPL19A-GFP pick2=100;CIT2 GFP CP2=108;AGP1 GFP CP2=99
Cc1ccc(C2=NN(S(C)(=O)=O)C(c3ccc4c(c3)OCO4)C2)cc1 (stereo unspecified),99,105,106,128,108,4.6,
